In PubChem BioAssay (EPA / NIEHS) one finds AC50 and outcome data, which are given here for 4 compounds.

The nature of test [1]: ATG_PXRE_CIS: Attagene CIS-FACTORIAL HepG2 Assay for human Pregnane X Receptor Element (PXRE) (AID 2282957). To be noted: HepG2 Attagene CIS-FACTORIAL PXRE reporter, mRNA; actives raise or lower the signal. The essentials: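 HepG2 cells transiently transfected with cis-element-driven multiplexed reporter units; after 24 h chemical exposure, reporter mRNA measured by RT-PCR, 6-FAM labelling, HpaI digestion and capillary electrophoresis. Bidirectional fitting relative to DMSO.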

Test [2] is described as follows: ATG_PPRE_CIS: Attagene CIS-FACTORIAL HepG2 Assay for human Peroxisome Proliferator-activated Response Element (PPRE) (AID 2282958). To be noted: HepG2 PPRE cis-element reporter, Attagene transcription factor profiling; actives raise or lower the signal. The essentials: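 HepG2, transient MRTU transfection (cis promoter elements, endogenous TFs). 24 h dosing. RNA → oligo(dT) RT → PCR → 6-FAM primer extension → HpaI digest → CE. Bidirectional fit vs DMSO.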

Test [3] in a line: ATG_RORE_CIS: Attagene CIS-FACTORIAL HepG2 Assay for human RAR-related Orphan Receptor Element (RORE) (AID 2282959). To be noted: HepG2 Attagene cis-factorial RORE reporter, mRNA; actives raise or lower the signal. The essentials:
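Transient MRTU transfection of human HepG2 liver cells (FuGene 6); 24 h compound exposure; TriZol RNA, oligo(dT) RT, PCR, FAM labeling, HpaI cut, CE fragment analysis. DMSO = negative control/baseline.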

Test [4] in a line: ATG_Sox_CIS: Attagene CIS-FACTORIAL HepG2 Assay for human SRY-box transcription factor (SOX) (AID 2282960). To be noted: HepG2 Attagene cis-factorial SOX reporter, mRNA; actives raise or lower the signal. The essentials: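 Endogenous factor activity in human liver HepG2 cells carrying transfected cis-regulated reporter units. RNA taken 24 h post-dose, reverse-transcribed, PCR-amplified and sized by capillary electrophoresis. Gain or loss of signal fitted relative to DMSO.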

Test [5] can be described thus: ATG_SREBP_CIS: Attagene CIS-FACTORIAL HepG2 Assay for human Sterol Regulatory Element Binding (SREBP) (AID 2282962). To be noted: HepG2 Attagene cis-factorial SREBP reporter, mRNA; actives raise or lower the signal. The essentials:
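mRNA induction of transfected cis-promoter reporters in HepG2 cells, 24 h post-dose. Detection: RT-PCR with 6-FAM-labelled products, HpaI digest, capillary electrophoresis. DMSO served as negative control and baseline.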

Test [6] is described as follows: ATG_TA_CIS: Attagene CIS-FACTORIAL HepG2 Assay for human TA Basal Promoter (AID 2282964). To be noted: HepG2 Attagene CIS-factorial TA basal promoter reporter; actives raise or lower the signal. The essentials:
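Transient MRTU transfection of HepG2 preceded 24 h compound exposure. Reporter mRNA levels were then read by RT-PCR with capillary electrophoresis, and this background-control endpoint was fitted bidirectionally to DMSO.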

The nature of test [7]: ATG_TAL_CIS: Attagene CIS-FACTORIAL HepG2 Assay for human TAL Basal Promoter (AID 2282966).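 Further: background control endpoint measuring basal TAL promoter reporter mRNA not a specific factor.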 To be noted: HepG2 Attagene cis-factorial TAL promoter reporter; actives raise or lower the signal. The essentials: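 HepG2 cells transiently transfected with multiplexed cis-promoter reporter units, dosed 24 h. Reporter mRNA quantified by RT-PCR, 6-FAM labelling, HpaI digestion and capillary electrophoresis; TAL basal promoter serves as background control, fitted bidirectionally versus DMSO.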

The nature of test [8]: ATG_TGFb_CIS: Attagene CIS-FACTORIAL HepG2 Assay for human Transforming Growth Factor (TGF) (AID 2282967). To be noted: HepG2 Attagene CIS TGFb reporter, mRNA transcription; actives raise or lower the signal. The essentials:
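After a 24-hour incubation with compound, transfected HepG2 cells were lysed for RNA; reporter cDNA was amplified, fluorescently end-labeled and separated by CE. DMSO served as baseline for bidirectional fits.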

A short description of test [9]: ATG_VDRE_CIS: Attagene CIS-FACTORIAL HepG2 Assay for human Vitamin D Receptor Element (VDRE) (AID 2282968). To be noted: HepG2 VDRE cis-reporter transcription, actives raise or lower the signal. The essentials: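 HepG2 cells transiently transfected with cis-element reporter units, dosed 24 h; reporter mRNA measured by RT-PCR, 6-FAM labeling, HpaI digestion and capillary electrophoresis. Activity fitted bidirectionally against DMSO baseline.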

In test [10] the target is Nuclear receptor subfamily 1 group I member 3 (Homo sapiens) (UniProt Q14994). As to the kind of experiment: ATG_CAR_TRANS: Attagene TRANS-FACTORIAL HepG2 Assay for human Constitutive Androstane Receptor (CAR) (AID 2282969; active means hit-call score of the fitted dose curve at least 0.9, where 1 is the maximum;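 further: activators raise reporter mRNA above DMSO so AC50 marks induction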). To be noted: HepG2 Attagene TRANS-FACTORIAL CAR reporter. The essentials: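 HepG2 cells transiently transfected with multiplexed GAL4-UAS reporter units expressing chimeric NR-Gal4 proteins; compound exposure 24 h. Reporter mRNA measured by RT-PCR, 6-FAM labelling, HpaI digestion and capillary electrophoresis; gain-of-signal fitted against DMSO baseline.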
Nuclear receptor subfamily 1 group I member 3 (Homo sapiens), sequence (Q14994 whole entry, looked up, the tested form may be a part): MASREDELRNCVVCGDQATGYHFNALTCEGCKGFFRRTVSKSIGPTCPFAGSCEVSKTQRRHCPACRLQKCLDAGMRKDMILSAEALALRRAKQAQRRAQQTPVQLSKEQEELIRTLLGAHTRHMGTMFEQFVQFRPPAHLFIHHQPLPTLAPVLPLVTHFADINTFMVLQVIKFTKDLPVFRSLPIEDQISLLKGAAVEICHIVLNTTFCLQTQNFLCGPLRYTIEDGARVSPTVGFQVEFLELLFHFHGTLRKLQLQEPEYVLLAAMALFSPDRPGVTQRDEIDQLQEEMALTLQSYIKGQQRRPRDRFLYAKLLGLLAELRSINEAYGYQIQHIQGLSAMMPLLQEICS

In test [11] the target is Estrogen receptor (Homo sapiens) (UniProt P03372). The experiment in a line: ATG_ERa_TRANS: Attagene TRANS-FACTORIAL HepG2 Assay for human Estrogen Receptor alpha (ERa) (AID 2282970; active means hit-call score of the fitted dose curve at least 0.9, where 1 is the maximum). To be noted: HepG2 Attagene TRANS ERa GAL4 reporter, mRNA. The essentials:
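HepG2 cells transiently transfected with multiplexed GAL4-UAS reporter units read out chimeric NR-Gal4 activity. After 24 h compound exposure, reporter mRNA was quantified by RT-PCR, 6-FAM labeling, HpaI digestion and capillary electrophoresis, relative to DMSO.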

For test [12], the target named is X-box-binding protein 1 (Homo sapiens) (UniProt P17861). As to the kind of experiment: ATG_Xbp1_CIS: Attagene CIS-FACTORIAL HepG2 Assay for human X-box Binding Protein 1 (XBP1) (AID 2282972). To be noted: HepG2 XBP1 cis-element reporter, Attagene multiplex; actives raise or lower the signal. The essentials:
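Fluorescence-labelled cDNA fragments from reporter transcripts, separated by capillary electrophoresis, give the signal. Source: HepG2 cells transfected with promoter-driven reporter units, harvested 24 h post-dose. DMSO served as reference for bidirectional curve fitting.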

Test [13] can be described thus: ATG_M_19_TRANS: Attagene TRANS-FACTORIAL HepG2 Assay for M19 Transcription Factor (Internal Marker) (AID 2282974; active means hit-call score of the fitted dose curve at least 0.9, where 1 is the maximum). To be noted: HepG2 Attagene TRANS-FACTORIAL M19 internal marker reporter. The essentials: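 Fluorescence of 6-FAM-labelled reporter cDNA fragments, separated by capillary electrophoresis, served as the readout. These derived from HepG2 cells carrying transfected GAL4-UAS reporter units after 24 h dosing, with DMSO as negative control.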

Test [14] deals with Estrogen-related receptor gamma (Homo sapiens) (UniProt P62508). As to the kind of experiment: ATG_ERRg_TRANS: Attagene TRANS-FACTORIAL HepG2 Assay for human Estrogen-Related Receptor gamma (ERRg) (AID 2282977; active means hit-call score of the fitted dose curve at least 0.9, where 1 is the maximum;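 further: hits increase reporter signal over DMSO so potencies reflect activators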). To be noted: HepG2 Attagene TRANS reporter, ERRg transactivation. The essentials: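 Transient HepG2 transfectants, 24 h compound exposure, GAL4-UAS reporter mRNA by RT-PCR/6-FAM labelling/capillary electrophoresis; positive direction vs DMSO.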
Estrogen-related receptor gamma (Homo sapiens), sequence (P62508 whole entry, looked up, the tested form may be a part): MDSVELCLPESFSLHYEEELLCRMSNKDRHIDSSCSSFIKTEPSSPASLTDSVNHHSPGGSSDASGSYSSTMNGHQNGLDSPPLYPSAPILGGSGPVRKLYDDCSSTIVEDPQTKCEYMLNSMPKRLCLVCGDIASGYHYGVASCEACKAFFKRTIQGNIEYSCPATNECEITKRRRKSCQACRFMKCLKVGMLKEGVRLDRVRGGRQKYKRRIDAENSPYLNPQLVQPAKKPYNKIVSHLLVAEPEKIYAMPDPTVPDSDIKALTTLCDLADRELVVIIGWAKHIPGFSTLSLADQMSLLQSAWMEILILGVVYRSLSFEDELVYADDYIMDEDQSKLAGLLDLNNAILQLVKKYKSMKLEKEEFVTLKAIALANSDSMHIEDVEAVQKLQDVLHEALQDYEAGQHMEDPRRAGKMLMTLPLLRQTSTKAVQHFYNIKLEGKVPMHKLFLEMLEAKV

The target in test [15] is Signal transducer and activator of transcription 3 (Homo sapiens) (UniProt P40763). As to the kind of experiment: ATG_STAT3_CIS: Attagene CIS-FACTORIAL HepG2 Assay for human Signal Transducer and Activator of Transcription 3 (STAT3) (AID 2282963). To be noted: HepG2, Attagene cis-factorial STAT3 reporter transcription; actives raise or lower the signal. The essentials:
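HepG2 cells transiently transfected with cis-element-driven multiple reporter transcription units; after 24 h chemical exposure, reporter mRNA measured by RT-PCR, 6-FAM primer-extension labelling, HpaI digestion and capillary electrophoresis. Bidirectional fitting versus DMSO baseline.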

The nature of test [16]: ATG_TCF_b_cat_CIS: Attagene CIS-FACTORIAL HepG2 Assay for human T-Cell-Factor with beta-catenin (TCF/b-cat) (AID 2282965). To be noted: HepG2 TCF/beta-catenin cis-reporter transcription, actives raise or lower the signal. The essentials:
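HepG2 cells transiently transfected with multiple cis-promoter-regulated reporter transcription units, so endogenous transcription factor activity is measured. Reporter mRNA read 24 hours after dosing by RT-PCR, fluorescent labelling and capillary electrophoresis; bidirectional fitting against DMSO.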

Test [17] in a line: ATG_GAL4_TRANS: Attagene TRANS-FACTORIAL HepG2 Assay for GAL4 (Internal Marker) (AID 2282976; active means hit-call score of the fitted dose curve at least 0.9, where 1 is the maximum). To be noted: HepG2 Attagene TRANS GAL4 internal marker reporter. The essentials:
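Background-control readout: GAL4-UAS reporter transcript in transiently transfected HepG2 cells after 24 h compound exposure. Measured by RT-PCR, 6-FAM primer extension, HpaI digest and capillary electrophoresis; gain-of-signal fit versus DMSO.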

Test [18] concerns the target Transcription factor Sp1 (Homo sapiens) (UniProt P08047). As to the kind of experiment: ATG_Sp1_CIS: Attagene CIS-FACTORIAL HepG2 Assay for human Specificity Protein 1 (Sp1) (AID 2282961). To be noted: HepG2 Sp1 cis-reporter transcription, actives raise or lower the signal. The essentials:
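Transient MRTU-transfected HepG2, 24 h compound exposure. Total RNA → oligo(dT) RT → PCR of reporter → 6-FAM primer extension → HpaI digest → CE. Endpoint fitted both directions vs DMSO.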

In test [19] the target is Glucocorticoid receptor (Homo sapiens) (UniProt P04150). As to the kind of experiment: ATG_GR_TRANS: Attagene TRANS-FACTORIAL HepG2 Assay for human Glucocorticoid Receptor (GR) (AID 2282978; active means hit-call score of the fitted dose curve at least 0.9, where 1 is the maximum;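 further: activators score as hits since higher reporter transcript over DMSO is fitted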). To be noted: HepG2 Attagene TRANS GR reporter, mRNA transcription. The essentials: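 Fluorescent capillary-electrophoresis quantitation of reporter mRNA is the readout, taken 24 h after dosing human HepG2 cells carrying transiently transfected GAL4-UAS reporter units activated by chimeric NR-GAL4 fusions; activity scored as induction over DMSO.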
Glucocorticoid receptor (Homo sapiens), sequence (P04150 whole entry, looked up, the tested form may be a part): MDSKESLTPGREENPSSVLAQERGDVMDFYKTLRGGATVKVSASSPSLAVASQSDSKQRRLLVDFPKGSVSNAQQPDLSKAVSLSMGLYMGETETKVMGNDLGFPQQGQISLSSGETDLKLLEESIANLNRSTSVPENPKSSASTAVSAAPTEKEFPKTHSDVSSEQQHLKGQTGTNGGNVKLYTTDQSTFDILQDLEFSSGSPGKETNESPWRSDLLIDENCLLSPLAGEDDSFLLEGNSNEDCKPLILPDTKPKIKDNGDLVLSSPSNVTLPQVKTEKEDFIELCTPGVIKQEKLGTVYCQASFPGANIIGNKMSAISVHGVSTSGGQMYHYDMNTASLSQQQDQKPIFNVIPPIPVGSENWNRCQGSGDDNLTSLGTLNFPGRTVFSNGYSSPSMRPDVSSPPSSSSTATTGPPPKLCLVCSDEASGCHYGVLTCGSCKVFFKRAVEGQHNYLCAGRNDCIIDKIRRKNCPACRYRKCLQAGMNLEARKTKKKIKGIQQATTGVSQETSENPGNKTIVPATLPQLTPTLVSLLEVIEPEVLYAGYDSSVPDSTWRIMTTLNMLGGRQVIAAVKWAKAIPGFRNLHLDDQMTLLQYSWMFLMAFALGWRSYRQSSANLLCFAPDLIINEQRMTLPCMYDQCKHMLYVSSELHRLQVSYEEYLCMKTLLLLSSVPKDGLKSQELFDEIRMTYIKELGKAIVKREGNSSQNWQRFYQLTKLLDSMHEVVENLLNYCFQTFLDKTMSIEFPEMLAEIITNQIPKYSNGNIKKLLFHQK

Broadly, the AC50 is the concentration at which the activity in the assay is half-maximal.

Results filed as inconclusive are left out. Active and inactive are the calls of the source. How the source made its calls, unless noted: active means hit-call score of the fitted dose curve at least 0.9, where 1 is the maximum; inactive means score below 0.9.

Signal transducer and activator of transcription 3 (Homo sapiens), sequence (P40763 whole entry, looked up): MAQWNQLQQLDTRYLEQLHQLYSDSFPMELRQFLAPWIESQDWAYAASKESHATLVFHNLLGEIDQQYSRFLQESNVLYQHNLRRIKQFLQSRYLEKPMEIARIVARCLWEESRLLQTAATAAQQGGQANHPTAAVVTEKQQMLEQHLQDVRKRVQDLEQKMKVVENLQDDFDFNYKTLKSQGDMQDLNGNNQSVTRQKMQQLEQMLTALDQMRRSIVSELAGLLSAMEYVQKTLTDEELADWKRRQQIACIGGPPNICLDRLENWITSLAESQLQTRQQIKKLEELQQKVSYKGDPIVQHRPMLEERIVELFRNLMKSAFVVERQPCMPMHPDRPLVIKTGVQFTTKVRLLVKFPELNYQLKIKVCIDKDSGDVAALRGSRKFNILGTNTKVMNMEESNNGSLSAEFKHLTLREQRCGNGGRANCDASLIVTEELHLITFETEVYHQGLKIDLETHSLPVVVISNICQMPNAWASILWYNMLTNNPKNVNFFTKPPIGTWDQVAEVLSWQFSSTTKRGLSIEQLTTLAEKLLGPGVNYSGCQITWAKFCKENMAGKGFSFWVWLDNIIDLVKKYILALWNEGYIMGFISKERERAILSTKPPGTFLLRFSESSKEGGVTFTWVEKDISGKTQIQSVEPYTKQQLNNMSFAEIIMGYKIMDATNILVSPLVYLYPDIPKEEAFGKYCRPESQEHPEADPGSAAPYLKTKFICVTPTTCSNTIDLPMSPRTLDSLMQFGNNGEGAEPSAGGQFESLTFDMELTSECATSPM
X-box-binding protein 1 (Homo sapiens), sequence (P17861 whole entry, looked up, the tested form may be a part): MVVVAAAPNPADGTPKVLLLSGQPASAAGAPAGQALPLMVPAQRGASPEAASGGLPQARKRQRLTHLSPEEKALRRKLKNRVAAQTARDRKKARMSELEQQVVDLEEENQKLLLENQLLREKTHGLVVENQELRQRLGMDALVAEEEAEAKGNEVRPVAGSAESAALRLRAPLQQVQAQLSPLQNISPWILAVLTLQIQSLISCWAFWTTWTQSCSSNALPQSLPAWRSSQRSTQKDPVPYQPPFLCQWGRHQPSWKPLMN
Estrogen receptor (Homo sapiens), sequence (P03372 whole entry, looked up, the tested form may be a part): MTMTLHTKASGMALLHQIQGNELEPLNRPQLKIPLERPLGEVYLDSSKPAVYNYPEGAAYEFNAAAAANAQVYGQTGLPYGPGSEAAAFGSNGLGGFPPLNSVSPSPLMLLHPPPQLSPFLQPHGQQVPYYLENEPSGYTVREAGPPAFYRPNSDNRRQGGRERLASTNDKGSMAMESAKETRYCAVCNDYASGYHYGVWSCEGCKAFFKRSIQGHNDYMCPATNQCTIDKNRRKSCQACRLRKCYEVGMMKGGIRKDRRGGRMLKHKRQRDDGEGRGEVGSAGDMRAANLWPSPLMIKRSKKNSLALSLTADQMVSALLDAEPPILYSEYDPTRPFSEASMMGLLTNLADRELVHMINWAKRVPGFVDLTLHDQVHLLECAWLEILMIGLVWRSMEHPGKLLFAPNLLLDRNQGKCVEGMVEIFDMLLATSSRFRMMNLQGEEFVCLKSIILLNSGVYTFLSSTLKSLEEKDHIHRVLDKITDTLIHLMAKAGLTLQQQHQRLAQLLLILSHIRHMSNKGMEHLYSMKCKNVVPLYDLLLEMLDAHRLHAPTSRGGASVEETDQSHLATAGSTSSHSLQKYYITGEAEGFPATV
Transcription factor Sp1 (Homo sapiens), sequence (P08047 whole entry, looked up): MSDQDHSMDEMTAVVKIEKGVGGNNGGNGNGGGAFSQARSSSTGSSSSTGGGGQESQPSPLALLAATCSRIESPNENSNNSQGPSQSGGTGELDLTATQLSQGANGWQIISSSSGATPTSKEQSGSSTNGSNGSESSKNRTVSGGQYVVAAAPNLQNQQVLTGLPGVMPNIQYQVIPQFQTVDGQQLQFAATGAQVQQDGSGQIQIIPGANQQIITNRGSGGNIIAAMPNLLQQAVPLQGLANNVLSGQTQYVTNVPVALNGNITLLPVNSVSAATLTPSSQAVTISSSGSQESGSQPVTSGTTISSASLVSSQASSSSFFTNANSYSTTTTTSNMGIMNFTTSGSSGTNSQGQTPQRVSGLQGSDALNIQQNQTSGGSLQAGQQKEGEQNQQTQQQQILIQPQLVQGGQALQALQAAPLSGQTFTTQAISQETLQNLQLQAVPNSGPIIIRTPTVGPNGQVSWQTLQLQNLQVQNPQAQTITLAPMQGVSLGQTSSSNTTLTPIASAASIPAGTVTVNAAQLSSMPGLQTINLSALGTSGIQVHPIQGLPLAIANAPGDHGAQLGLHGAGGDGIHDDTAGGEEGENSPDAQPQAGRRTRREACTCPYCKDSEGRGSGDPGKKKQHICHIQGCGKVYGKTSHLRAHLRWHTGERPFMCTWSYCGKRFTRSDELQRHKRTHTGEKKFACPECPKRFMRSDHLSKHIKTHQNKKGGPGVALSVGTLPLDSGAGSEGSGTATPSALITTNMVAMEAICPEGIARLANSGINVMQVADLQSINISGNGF

For `CCCCc1ccc2ccccc2c1S(=O)(=O)O`, the values for the AC50 in [1] and in test [9] were 2.52 µM (active) and 6.19 µM (active), respectively. The compound was classed as inactive in test [2], in test [3], in test [4], in test [5], in test [6] and in test [7]. Further, the compound was classed as inactive in [8], in test [10], in test [11], in test [12], in test [13] and in test [14].

On to `COc1cc([N+](=O)[O-])ccc1N`, for which the outcome in test [1], in test [2], in test [3], in test [4], in test [15] and in test [6] was inactive. In addition, the outcome in test [16], in test [7], in [8], in test [9], in test [10] and in test [12] was inactive. In addition, the call in test [13] and in test [17] was inactive.

Consider `C[C@]12CC[C@@H]3c4ccc(O)cc4CC[C@H]3[C@@H]1CC[C@@H]2OC(=O)CCC1CCCC1`, for which the AC50 is 3.89 µM (active) in test [1], 163 µM (active) in test [4] and 0.0823 µM (active) in test [11]. Further, the compound was classed as inactive in test [3], in [18], in test [5], in test [15], in test [6] and in [16]. Also, the result in test [7], in test [8], in test [9] and in [12] was inactive.

For the compound `FCOC(C(F)(F)F)C(F)(F)F`, the result in test [1], in [2], in test [3], in test [4], in [5] and in test [15] was inactive. In addition, the compound was called inactive in test [6], in test [16], in test [7], in test [8], in [9] and in [10]. The outcome in test [12], in [13], in test [17] and in test [19] was inactive.
